Results from the antibiotic and cytotoxicity screens of Wong et al. (2023).
Screen size: about 39,000 compounds; about 3,300 (8.5%) were called active. What follows is part of a selection rich in actives, with near analogues and random picks from the rest.

system: HepG2; experiment: cytotoxicity call (relative viability < 0.9); settings: 10 µM

Question: For `C[C@@H]1CN([C@@H](C)CO)C(=O)Cc2cc(NC(=O)CCCCCC(=O)Nc3ccccc3N)ccc2O[C@H]1CN(C)Cc1ccc(C(F)(F)F)cc1`, which cytotoxicity call is on record?
Answer: inactive

Question: Which cytotoxicity call does the source give for `C[C@H](CO)N1C[C@H](C)[C@@H](CN(C)S(=O)(=O)c2ccc(Cl)cc2)Oc2ccc(NS(C)(=O)=O)cc2CC1=O` here?
Answer: inactive

Question: How did the cytotoxicity call turn out when `C=CC1CN2CCC1CC2C(O)c1ccnc2ccc(OC)cc12.O=C(O)C(O)C(O)C(O)C(O)CO` (centres undefined) was run?
Answer: inactive

Question: How did the cytotoxicity call turn out when `C[C@H]1CN([C@@H](C)CO)C(=O)Cc2cc(NC(=O)Cc3cn(C)c4ccccc34)ccc2O[C@H]1CN(C)Cc1ccc(-c2ccccc2)cc1` was run?
Answer: inactive

Question: With `C[C@@H]1CN([C@H](C)CO)C(=O)c2cc(NS(=O)(=O)c3cccs3)ccc2O[C@@H](C)CCCCO[C@H]1CN(C)Cc1ccccc1` as the compound, how does the cytotoxicity call read?
Answer: inactive

Question: With `COc1ccc(S(=O)(=O)N(C)C[C@@H]2Oc3ccc(NC(=O)Cn4cnnn4)cc3C(=O)N([C@H](C)CO)C[C@H]2C)cc1` as the compound, how does the cytotoxicity call read?
Answer: inactive

Question: With `C[C@@H]1CN([C@H](C)CO)C(=O)c2cc(NC(=O)Cc3ccccc3)ccc2O[C@@H](C)CCCCO[C@@H]1CN(C)Cc1ccc2c(c1)OCO2` as the compound, how does the cytotoxicity call read?
Answer: inactive

Question: For `C[C@@H]1CN([C@@H](C)CO)C(=O)c2c(c3ccccc3n2C)-c2ccccc2CO[C@@H]1CN(C)C(=O)N[C@H](C)c1ccccc1`, which cytotoxicity call is on record?
Answer: inactive

Question: `CC(C)NC(=O)N(C)C[C@@H]1OCCCC[C@@H](C)Oc2ccc(NC(=O)Nc3ccccc3)cc2C(=O)N([C@@H](C)CO)C[C@H]1C` was tested. Which cytotoxicity call did it give?
Answer: inactive

Question: For `COc1ccc(-c2oc3cc(OC)c(OC)c(OC)c3c(=O)c2OC)cc1OC`, which cytotoxicity call is on record?
Answer: active

Question: With `Cc1noc(C)c1NC(=O)N(C)C[C@H]1Oc2ncc(C#CCN(C)C)cc2C(=O)N([C@@H](C)CO)C[C@H]1C` as the compound, how does the cytotoxicity call read?
Answer: inactive

Question: Which cytotoxicity call does the source give for `O=C(NCCN1CCOCC1)[C@]1(CCS(=O)(=O)c2ccccc2)N=C(c2ccc(OCCCO)cc2)O[C@@H]1c1ccccc1` here?
Answer: inactive

Question: `Nc1nnc(C(F)(F)F)[nH]1` was tested. Which cytotoxicity call did it give?
Answer: inactive

Question: How did the cytotoxicity call turn out when `C[C@H]1CCCCO[C@@H](CN(C)CC2CCCCC2)[C@@H](C)CN([C@@H](C)CO)C(=O)c2cc(NC(=O)Nc3ccc(F)cc3)ccc2O1` was run?
Answer: active

Question: With `C[C@@H]1CN([C@H](C)CO)C(=O)c2cccc(NC(=O)Nc3ccc(F)cc3)c2O[C@H]1CN(C)C(=O)Nc1ccc(C(F)(F)F)cc1` as the compound, how does the cytotoxicity call read?
Answer: inactive

Question: Which cytotoxicity call does the source give for `CC(C)C[C@@H]1NC(=O)[C@@H]2C[C@H](C(=O)NCCCCCCN(C)C)[C@H](c3cccc(OCCO)c3)N2C1=O` here?
Answer: inactive

Question: With `Cc1noc(C)c1S(=O)(=O)N(C)C[C@@H]1OCc2cn(nn2)CCCC(=O)N([C@@H](C)CO)C[C@H]1C` as the compound, how does the cytotoxicity call read?
Answer: inactive

Question: With `C[C@@H]1CN([C@@H](C)CO)C(=O)Cc2cc(NC(=O)C3CCCCC3)ccc2O[C@H]1CN(C)Cc1ccc(C(F)(F)F)cc1` as the compound, how does the cytotoxicity call read?
Answer: inactive

Question: `C[C@H]1CN([C@@H](C)CO)C(=O)c2cccc(NC(=O)Nc3ccc(F)cc3)c2O[C@@H]1CN(C)S(=O)(=O)c1cn(C)cn1` was tested. Which cytotoxicity call did it give?
Answer: active

Question: `COC(=O)C1C(O)CCC2CN3CCc4c([nH]c5ccccc45)C3CC21` (centres undefined) was tested. Which cytotoxicity call did it give?
Answer: inactive

Question: For `Cc1ccc(-c2nc(Nc3cccc(Cl)c3)sc2C)cc1`, which cytotoxicity call is on record?
Answer: inactive

Question: `C=CCOC(=O)N(C)C[C@H]1OCCCC[C@H](C)Oc2ccc(NC(=O)Nc3ccccc3)cc2C(=O)N([C@@H](C)CO[Si](C)(C)C(C)(C)C)C[C@H]1C` was tested. Which cytotoxicity call did it give?
Answer: active

Question: With `CC(C)Sc1n[nH]c(=O)[nH]c1=O` as the compound, how does the cytotoxicity call read?
Answer: inactive

Question: `Cn1ncc2c(NN3C(=O)CCC3=O)ncnc21` was tested. Which cytotoxicity call did it give?
Answer: inactive

Question: With `C[C@@H]1CN([C@@H](C)CO)C(=O)c2cc(NC(=O)C3CCCCC3)ccc2O[C@@H](C)CCCCO[C@@H]1CN(C)C(=O)Nc1ccc(C(F)(F)F)cc1` as the compound, how does the cytotoxicity call read?
Answer: inactive

Question: For `C[C@H]1CN([C@@H](C)CO)C(=O)CCCn2cc(nn2)CO[C@H]1CN(C)Cc1ccc2c(c1)OCCN2C`, which cytotoxicity call is on record?
Answer: inactive

Question: How did the cytotoxicity call turn out when `Cc1cc2nc3c(=O)[nH]c(=O)nc-3n(CC(O)C(O)C(O)COP(=O)([O-])O)c2cc1C.[Na+]` (centres undefined) was run?
Answer: active

Question: Which cytotoxicity call does the source give for `Cn1cc(CN2CCC3(CC2)CNC(=O)CO3)cn1` here?
Answer: inactive

Question: How did the cytotoxicity call turn out when `C[C@@H]1CN([C@@H](C)CO)C(=O)c2cccc(NC(=O)Nc3ccccc3)c2O[C@H]1CN(C)Cc1ccc(C(F)(F)F)cc1` was run?
Answer: inactive

Question: With `C[C@H]1CN([C@@H](C)CO)C(=O)Cc2cc(NS(=O)(=O)c3cccs3)ccc2O[C@H]1CN(C)S(C)(=O)=O` as the compound, how does the cytotoxicity call read?
Answer: inactive

Question: For `NCc1cn(-c2ccccc2)nc1C12CC3CC(CC(C3)C1)C2`, which cytotoxicity call is on record?
Answer: active

Question: For `COc1ccc(NC(=O)Nc2cccc3c2O[C@H](CN(C)Cc2ccc(-c4ccccc4)cc2)[C@@H](C)CN([C@H](C)CO)C3=O)cc1`, which cytotoxicity call is on record?
Answer: inactive

Question: Which cytotoxicity call does the source give for `C[C@H](CO)N1C[C@H](C)[C@H](CN(C)Cc2ccc(F)cc2)Oc2ncc(C#Cc3cccnc3)cc2C1=O` here?
Answer: active

Question: `CCCC[P+](CCCC)(CCCC)Cc1ccc(NC(=O)[C@H](Cc2ccc3ccccc3c2)N/C(=N/C2CCCCC2)NC2CCCCC2)cc1` was tested. Which cytotoxicity call did it give?
Answer: inactive

Question: `COc1ccc2c(c1)OC1COc3cc(OC)c(OC)cc3C1C2=O` (centres undefined) was tested. Which cytotoxicity call did it give?
Answer: active

Question: `C[C@H]1CN([C@@H](C)CO)C(=O)c2cccc(NC(=O)C3CCCCC3)c2O[C@@H]1CN(C)Cc1ccc(Oc2ccccc2)cc1` was tested. Which cytotoxicity call did it give?
Answer: inactive

Question: Which cytotoxicity call does the source give for `Cc1noc(C)c1NC(=O)N(C)C[C@@H]1OCCCC[C@H](C)Oc2ccc(NC(=O)CCC(F)(F)F)cc2C(=O)N([C@@H](C)CO)C[C@H]1C` here?
Answer: inactive

Question: `COc1cc(F)c(C(C)C)cc1-c1ccc(C(F)(F)F)cc1CN1C(=O)O[C@H](c2cc(C(F)(F)F)cc(C(F)(F)F)c2)[C@@H]1C` was tested. Which cytotoxicity call did it give?
Answer: inactive

Question: For `C[C@H](CO)N1C[C@H](C)[C@H](CN(C)Cc2ccc(Oc3ccccc3)cc2)Oc2ccc(NS(=O)(=O)c3ccc(Cl)cc3)cc2CC1=O`, which cytotoxicity call is on record?
Answer: active

Question: `C[C@@H]1CN([C@@H](C)CO)S(=O)(=O)c2ccc(Br)cc2O[C@H]1CN(C)C(=O)C1CCCCC1` was tested. Which cytotoxicity call did it give?
Answer: inactive

Question: With `C[C@H]1CN([C@@H](C)CO)C(=O)c2cc(C#CC(C)(C)O)cnc2O[C@@H]1CN(C)C(=O)CN(C)C` as the compound, how does the cytotoxicity call read?
Answer: inactive

Question: With `CC(C)NC(=O)Nc1ccc2c(c1)CC(=O)N([C@H](C)CO)C[C@H](C)[C@H](CN(C)Cc1ccc3c(c1)OCO3)O2` as the compound, how does the cytotoxicity call read?
Answer: inactive

Question: For `COc1cccc(-c2ccc3c(c2)O[C@@H](CN(C)C(=O)C2CCOCC2)[C@H](C)CN([C@@H](C)CO)S3(=O)=O)c1`, which cytotoxicity call is on record?
Answer: inactive

Question: Which cytotoxicity call does the source give for `C[C@@H]1CN([C@H](C)CO)C(=O)Cc2cc(NC(=O)CCN3CCOCC3)ccc2O[C@H]1CN(C)S(=O)(=O)c1cccs1` here?
Answer: inactive

Question: Which cytotoxicity call does the source give for `CO[C@H]1O[C@H](CO)[C@@H](OC(=O)Nc2cccc(F)c2)[C@@H]2OC(=O)[C@H](Cc3cccc(Br)c3)C/C=C/C[C@@H](Cc3cccc(Br)c3)C(=O)O[C@@H]12` here?
Answer: inactive

Question: With `C[C@H]1CN([C@@H](C)CO)C(=O)c2cccc(NC(=O)CCCCCC(=O)Nc3ccccc3N)c2O[C@@H]1CN(C)C(=O)Nc1ccc(C(F)(F)F)cc1` as the compound, how does the cytotoxicity call read?
Answer: inactive

Question: For `CN1CCc2c(c3ccccc3n2Cc2ccccc2)C1`, which cytotoxicity call is on record?
Answer: active

Question: With `C[C@@H]1CN([C@@H](C)CO)C(=O)c2cc(NC(=O)Nc3ccc(C(F)(F)F)cc3)ccc2O[C@H]1CN(C)Cc1ccc2c(c1)OCO2` as the compound, how does the cytotoxicity call read?
Answer: active

Question: `O=C(C[C@H]1C[C@@H]2c3cc(NS(=O)(=O)c4ccc(F)cc4)ccc3O[C@@H]2[C@@H](CO)O1)NCc1ccc(Oc2ccccc2)cc1` was tested. Which cytotoxicity call did it give?
Answer: active

Question: How did the cytotoxicity call turn out when `C[C@@H]1CN([C@H](C)CO)C(=O)c2cc(NC(=O)Nc3ccc(C(F)(F)F)cc3)ccc2O[C@@H]1CN(C)Cc1ccc(Cl)c(Cl)c1` was run?
Answer: active

Question: `Oc1c(Cl)cc(Cl)c2cccnc12` was tested. Which cytotoxicity call did it give?
Answer: active

Question: How did the cytotoxicity call turn out when `C[C@@H]1CCCCO[C@@H](CN(C)CC2CCCCC2)[C@H](C)CN([C@@H](C)CO)C(=O)c2cc(NC(=O)Nc3ccccc3)ccc2O1` was run?
Answer: inactive

Question: For `C[C@@H]1CCCCO[C@@H](CN(C)Cc2ccccc2)[C@H](C)CN([C@@H](C)CO)C(=O)c2cc(NS(=O)(=O)c3cccs3)ccc2O1`, which cytotoxicity call is on record?
Answer: inactive

Question: Which cytotoxicity call does the source give for `C[C@@H]1CCCCO[C@@H](CN(C)C(=O)CCC(F)(F)F)[C@@H](C)CN([C@H](C)CO)C(=O)c2cc(NC(=O)Cc3ccccc3)ccc2O1` here?
Answer: inactive

Question: How did the cytotoxicity call turn out when `Cc1noc(C)c1S(=O)(=O)Nc1cccc2c1O[C@@H](CN(C)C(=O)Nc1ccccc1)[C@@H](C)CN([C@H](C)CO)C2=O` was run?
Answer: inactive

Question: How did the cytotoxicity call turn out when `COCCOC(=O)N1C(=O)[C@@]2(c3cc(C#CC4=CCCCC4)ccc31)[C@H](c1ccc(OCCO)cc1)N1[C@H](c3ccccc3)[C@H](c3ccccc3)OC(=O)[C@H]1[C@@H]2C(=O)N1CCc2cc(OC)c(OC)cc2C1` was run?
Answer: active

Question: For `C[C@@H]1CCCCO[C@@H](CN(C)C(=O)c2ccccc2)[C@H](C)CN([C@H](C)CO)C(=O)c2cc(NC(=O)Nc3ccc(C(F)(F)F)cc3)ccc2O1`, which cytotoxicity call is on record?
Answer: inactive

Question: `C[C@@H]1CCCCO[C@@H](CN(C)C)[C@H](C)CN([C@H](C)CO)C(=O)c2cc(NC(=O)Nc3ccc(C(F)(F)F)cc3)ccc2O1` was tested. Which cytotoxicity call did it give?
Answer: inactive

Question: Which cytotoxicity call does the source give for `O=C(NC[C@@H](O)CO)[C@]1(Cc2ccccc2)N=C(c2ccc(OCCCO)cc2)O[C@@H]1c1ccccc1` here?
Answer: inactive

Question: For `COCC(=O)Nc1ccc2c(c1)C(=O)N(C)C[C@H](OC)[C@@H](C)CN(C(=O)Cc1ccccn1)[C@H](C)CO2`, which cytotoxicity call is on record?
Answer: active

Question: Which cytotoxicity call does the source give for `COc1ccc(CN(C)C[C@@H]2Oc3ccc(NC(=O)Nc4ccc(C(F)(F)F)cc4)cc3CC(=O)N([C@H](C)CO)C[C@@H]2C)cc1` here?
Answer: active

Question: With `C[C@H]1CCCCO[C@@H](CN(C)Cc2ccc(C(F)(F)F)cc2)[C@@H](C)CN([C@@H](C)CO)C(=O)c2cc(NC(=O)c3ccccc3)ccc2O1` as the compound, how does the cytotoxicity call read?
Answer: active

Question: For `C[C@@H]1CN([C@H](C)CO)C(=O)Cc2cc(NC(=O)CCN3CCOCC3)ccc2O[C@@H]1CN(C)Cc1ccc(C(=O)O)cc1`, which cytotoxicity call is on record?
Answer: inactive
